Where “and” joins values, the source holds several entries; their conditions need not be identical. Identical values can stand only once. Inconclusive results are not listed. A structure can be active in one record and inactive in another. Calls of active or inactive are those of the source. Unless noted, calls come from the whole dose curve; as a rule, active = well fitted curve in the direction sought with a large enough effect; inconclusive = small, poorly fitted or top-dose-only effect, or another doubt; inactive = no such curve, though single readings can be large; an effect the other way counts as inactive or inconclusive.
How the values were obtained:
[1] = target: DNA repair nuclease/redox regulator APEX1 (Homo sapiens) (UniProt P27695); assay: qHTS Validation Assay for Inhibitors of the Human Apurinic/apyrimidinic Endonuclease 1 (APE1) (AID 1705;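 note: TAMRA fluorescence gain over two minutes as APE1 cuts a quenched THF abasic duplex; % is set by controls: 0 for no effect and ±100 for the full control effect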)
Summary of the method: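 Substrate: 50 nM final fluorophore/quencher THF-abasic duplex. Enzyme preincubated with compounds 15 min, RT. Progress derived from fluorescence difference, third minus first kinetic read.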

[2] = qHTS for differential inhibitors of proliferation of Plasmodium falciparum line 7G8 (AID 1815);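 note: parasite growth measured after three days of incubation; plate controls were vehicle wells for no effect and reference inhibitor wells for full effect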
[3] = qHTS for differential inhibitors of proliferation of Plasmodium falciparum line GB4 (AID 1816); conditions: Potency: Plasmodium falciparum GB4 proliferation inhibition;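 note: parasite growth measured after 72 h incubation; 0% = vehicle DMSO and -100% = reference inhibitor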
[4] = qHTS for differential inhibitors of proliferation of Plasmodium falciparum line 3D7 (AID 1876);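 note: parasite growth measured after three days of culture; 0% = vehicle wells and -100% = reference inhibitor wells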
[5] = qHTS for differential inhibitors of proliferation of Plasmodium falciparum line Dd2 (AID 1882); conditions: Potency: Plasmodium falciparum Dd2 proliferation inhibition;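 note: compound exposure of 72 h on infected erythrocytes; plate controls were DMSO vehicle for no effect and 0.29 µM artemisinin for full effect; nearly all actives have a fitted effect of over 65% in size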
Summary of the method: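 SYBR Green I DNA fluorescence read-out, ex 485/em 535 nm. Signals were normalized to 0.29 uM artemisinin and DMSO wells, then corrected using vehicle-only plates flanking each stack. Parasite growth ran 72 h in erythrocytes before lysis.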

[6] = qHTS for differential inhibitors of proliferation of Plasmodium falciparum line W2 (AID 1883); conditions: Potency: Plasmodium falciparum W2 proliferation inhibition;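 note: parasites grown with compound for 72 h before lysis and staining; 0% = vehicle wells and -100% = control inhibitor wells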
[7] = qHTS for differential inhibitors of proliferation of Plasmodium falciparum line HB3 (AID 1886); conditions: Potency: Plasmodium falciparum HB3 proliferation inhibition;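 note: parasites grown with compound for 72 h before SYBR Green readout; plate controls were vehicle for no effect and reference inhibitor for full effect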
[8] = target: ATP-dependent DNA helicase Q1 (Homo sapiens) (UniProt P46063); assay: qHTS Validation Assay for Inhibitors of RecQ-Like Dna Helicase 1 (RECQ1) (AID 2353);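 note: plate controls were DMSO vehicle for no effect and enzyme-free control for full effect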
Summary of the method: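 50 nM RECQ1T1 preincubated 15 min with compound in Tris pH 8.0 buffer with MgCl2, DTT, Tween-20 and 2.5 ug/ml poly(dI-dC); started with 200 nM TAMRA/BHQ-2 forked duplex and 2 mM ATP. Unwinding read as fluorescence (525/598 nm), two reads 2 h apart.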

[9] = Quantitative high throughput screen for delayed death inhibitors of the malarial parasite plastid, 96 hour incubation (AID 488745);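 note: luciferase-expressing P. falciparum in erythrocytes at 2% hematocrit and 0.1% parasitemia; % is set by controls: 0 for no effect and ±100 for the full control effect; nearly all actives have a fitted effect of over 70% in size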
Summary of the method: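 Growth of reporter-bearing P. falciparum in red cells is measured after 96 h with compound, covering two erythrocytic cycles. Luminescence from the integrated luciferase serves as the growth signal.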

[10] = target: M-phase phosphoprotein 8 (Homo sapiens) (UniProt Q99549); assay: qHTS Validation Assay for Inhibitors for MPP8 Chromodomain Interactions with Methylated Histone Tails (AID 488949);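 note: 50 nM MPP8 with 50 nM peptide preformed then compounds added for 30 min; AlphaScreen signal from MPP8 chromodomain bound to biotinylated H3K9me3 peptide; top concentration of the series differs between compounds; % is set by controls: 0 for no effect and ±100 for the full control effect; nearly all actives have a fitted effect of over 55% in size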
Summary of the method: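 Chemiluminescent proximity assay: histidine-tag capture via nickel acceptor beads, biotin peptide via streptavidin donor beads. Protein and peptide each at 50 nM, pH 7.4, with 30 min incubations at room temperature for complex formation, compound exposure and bead binding.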

[11] = target: Transient receptor potential cation channel subfamily V member 1 (Homo sapiens) (UniProt Q8NER1); assay: HTS Assay for Compounds that Act as Enhancers of the Vanilloid Receptor 1 (AID 488979); note: 0% is about no effect
Summary of the method: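 TRPV1-expressing cells loaded with Fluo-8 calcium dye; compounds added and calcium influx read kinetically for 3 min (agonist phase), then capsaicin at EC20 added and read 2 min more for enhancement. Fluorescence ex 480/em 520 nm.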

[12] = target: Thyrotropin receptor (Homo sapiens) (UniProt P16473); assay: qHTS Assay for Antagonists of the Thyroid Stimulating Hormone Receptor (AID 488980); note: 0% is about no effect
Summary of the method: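 Inhibition of TSH-stimulated cAMP accumulation was quantified by homogeneous time-resolved FRET in TSHR-transfected HEK293 cells. Agonist: TSH, 4 nM final (EC80).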

[13] = target: Thyrotropin-releasing hormone receptor (Homo sapiens) (UniProt P34981); assay: qHTS for Small Molecule Agonists and Allosteric Enhancers of Human TRH Receptor: Validation Screen for Agonists (AID 493127;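 active = calcium activation more than 3 SD above the typical response in the agonist read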;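 note: intracellular calcium rise by fluo-8 fluorescence before TRH EC20 addition; 0% is about no effect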); conditions: TRH receptor agonist cell assay; at 2 µM; stronger effect = higher value
Summary of the method: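 Gq-coupled calcium mobilization in TRHR cells after compound addition, monitored kinetically with fluo-8 dye on an FDSS reader.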

[14] = target: Galactokinase (Homo sapiens) (UniProt P51570); assay: qHTS Validation Assay for Inhibitors of Human Galactokinase (GALK) (AID 493189); note: 0% is about no effect
Summary of the method: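 Enzyme activity is inferred from ATP consumption: human GALK phosphorylates galactose (100 uM) using 35 uM ATP for 1 h at room temperature, and luciferase-based Kinase-Glo Plus reports unconsumed ATP.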

[15] = Validation screen for small molecules that induce DNA re-replication in SW480 colon adenocarcinoma cells (AID 504364); note: 0% is about no effect
Summary of the method: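 Cells are treated 48 hr with test compound, stained 40 min with Hoechst at 37 C, and scanned for nuclear fluorescence; compounds inducing re-replication increase nuclei with elevated intensity.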

[16] = test system: Zika virus NS2B-NS3 protease; assay: Primary screen GU AMC qHTS for Zika virus inhibitors (AID 1347154);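 note: 0% = no-inhibitor control and -100% = no-enzyme control; nearly all actives have a fitted effect of over 70% in size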
Summary of the method: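 Unlinked Zika NS2B hydrophilic domain/NS3 protease domain noncovalent complex (25 nM final) in 10 mM Tris-HCl pH 8.0, 0.01% Tween 20, with AMC peptide substrate. Fluorescence (ex 340, em 450 nm) change over 15 min, room temperature; percent inhibition fitted to 4-parameter Hill equation.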

[17] = Primary qHTS for small molecule stabilizers of the endoplasmic reticulum resident proteome: Secreted ER Calcium Modulated Protein (SERCaMP) assay (AID 1508630); note: potency is the fitted concentration of half-maximal effect
Summary of the method: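 GLuc-SERCaMP-expressing SH-SY5Y cells, pretreated 16 h with compound, are challenged with thapsigargin to empty ER calcium stores; after 4 h, coelenterazine is added directly to the medium and luminescence is imaged.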

[18] = AP1 Signaling Pathway (AID 357; active = well fitted curve in either direction with a large enough effect, not every such curve was filed as active; note: % is set by controls: 0 for no effect and ±100 for the full control effect); conditions: ME-180 AP-1-bla reporter, EGF-induced, beta-lactamase ratio, 5 h; at 17.2 µM (top of the series)
Summary of the method: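 ME-180 cells with beta-lactamase reporter under AP-1 response element, stimulated with EC50 EGF; compounds tested in titration series, 5 h at 37 °C. CCF4 substrate added 2.5 h at room temperature; 460/530 nm emission ratio gave %activity and AC50.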

[19] = target: Cytochrome P450 1A2 (Homo sapiens) (UniProt P05177); assay: p450-cyp1a2 (AID 410; calls by dose curve; note: potency is the fitted concentration of half-maximal effect)
Summary of the method: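 Inhibition was calculated relative to 57 uM furafylline (full inhibition). The reaction used human CYP1A2 at 20nM with Luciferin-ME at its Km, 100uM, driven by an NADPH-regenerating system for 60 min at room temperature.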

[20] = NFAT Signaling Pathway (AID 444; active = well fitted curve in either direction with a large enough effect, not every such curve was filed as active;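 note: carbachol stimulus at about its EC50 of 1 µM final; % is set by controls: 0 for no effect and ±100 for the full control effect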); conditions: Jurkat NFAT-bla M1, carbachol, beta-lactamase ratio, 5 h; at 17.2 µM (top of the series)
Summary of the method: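 Jurkat cells carrying an NFAT-driven β-lactamase reporter and co-transfected muscarinic M1 receptor were treated with compound plus carbachol (1 uM final, an EC50 level) for 5 h at 37 °C. CCF4 loading followed for 1 h at RT; 460/530 nm ratio gave %activity.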

[21] = Stat Signaling Pathway (AID 446; active = well fitted curve in either direction with a large enough effect, not every such curve was filed as active;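 note: ME-180 cervical cancer cells given 40 pM IL-6 alongside compound; SIE-controlled beta-lactamase reporter measured as 460/530 nm FRET emission ratio; % is set by controls: 0 for no effect and ±100 for the full control effect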); conditions: ME-180 SIE beta-lactamase reporter, IL-6 stimulated, 5 h; at 17.2 µM (top of the series)
Summary of the method: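 ME-180 SIE-bla cells; overnight plating; cpd + IL-6 40 pM, 5 h, 37 C; LiveBLAzer 2.5 h RT; 460/530 nm emission ratio. Normalized to 300 pM IL-6 and 125 nM JAK inhibitor controls.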

[22] = target: Glucocorticoid receptor (Homo sapiens) (UniProt P04150); assay: GR-GFP Redistribution (AID 450;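 active = compounds whose dose series gives a full or clear partial fitted curve of increased nuclear translocation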; note: potency is the fitted concentration of half-maximal effect); conditions: U2OS GR-GFP nuclear translocation, laser cytometry, 2 h
[23] = target: Glucocorticoid receptor (Homo sapiens) (UniProt P04150); assay: GR-EFC Redistribution (AID 451; calls by dose curve; note: potency is the fitted concentration of half-maximal effect); conditions: CHO-K1 GR-EFC translocation, beta-gal luminescence, 2 h
Summary of the method: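 CHO-K1 cells stably expressing nuclear-localized β-gal enzyme acceptor and GR fused C-terminally to the enzyme donor fragment; ligand-driven nuclear translocation restores β-gal by complementation. Compounds titrated up to 46 uM final, 2 h at 37 °C; luminescence read.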

[24] = target: Mitogen-activated protein kinase 10 (Mus musculus) (UniProt Q61831); assay: JNK3 AlphaScreen Assay (AID 530; active = well fitted curve in either direction with a large enough effect, not every such curve was filed as active)
Summary of the method: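 JNK3 came from HepG2 lysates pre-activated with IL-1beta and TNF-alpha and phosphorylated biotinylated GST-cJun (1-79) at 10 uM ATP, pH 7.6, room temperature. Compounds were titrated. AlphaScreen signal used anti-phospho-cJun (Ser73) antibody.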

[25] = target: 3',5'-cyclic-AMP phosphodiesterase 4B (Homo sapiens) (UniProt Q07343); assay: qHTS Assay for Inhibitors of PDE-IV (AID 607; active = well fitted activation curve with a large enough effect in the main read-out, with a control signal flat, not every such curve was filed as active; note: % of control where 0% means no effect)
Summary of the method: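 ACTOne HEK293 cells carry a modified cAMP-gated CNG channel and express endogenous PDE4; plated 1000 cells/well, compounds up to 22.9 uM final. Membrane-potential dye fluorescence (ex 535/em 590) was read; parental cells received 10 uM forskolin + 100 uM RO 20-1724.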

[26] = qHTS Assay for Lipid Storage Modulators (AID 1519; calls by dose curve); conditions: Drosophila S3 cells, BODIPY lipid droplet/cell ratio, laser cytometry, cells loaded with oleic acid
Summary of the method: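 Cells seeded at 5,000 per well were treated with compounds over a concentration series and loaded with oleic acid (400 uM, as added). Lipid droplet fluorescence (488 nm excitation, 500-530 nm channel) was read by laser-scanning cytometry and normalized to 20 uM Triacsin C.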

[27] = target: Ubiquitin carboxyl-terminal hydrolase 1 (Homo sapiens) (UniProt O94782); assay: Inhibitors of USP1/UAF1: Pilot qHTS (AID 504865);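 note: rhodamine fluorescence freed from ubiquitin-rhodamine substrate followed over time; top concentration of the series differs between compounds; % is set by controls: 0 for no effect and ±100 for the full control effect; nearly all actives have a fitted effect of over 35% in size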
Summary of the method: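 Enzyme-free wells gave the negative control, while test wells held 1nM USP1/UAF1 preincubated with compound for 15 min at room temperature. Ub-Rho at 150nM final started the reaction, and fluorescence at 480/540 nm was recorded kinetically.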

[28] = target: DNA dC->dU-editing enzyme APOBEC-3G (Homo sapiens) (UniProt Q9HC16); assay: qHTS for inhibitors of Vif-A3G interactions: Validation (AID 588379); note: 0% is about no effect
Summary of the method: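 HeLa cells stably expressing Vif and A3G-eYFP, 700 cells/well, incubated overnight at 37 deg C, then exposed to compound overnight at 37 deg C. Inhibition of Vif-mediated degradation read as increased yellow fluorescence (Ex 488/Em 500-530) by laser-scanning cytometry.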

[29] = target: Rap guanine nucleotide exchange factor 3 (Homo sapiens) (UniProt O95398); assay: Confirmatory qHTS for antagonist of cAMP-regulated guanine nucleotide exchange factor 3 (EPAC1) (AID 1645880);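 note: plate controls were DMSO only for no effect and full effect of the ATA control for full effect; nearly all actives have a fitted effect of over 55% in size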
Summary of the method: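 Nucleotide exchange uses 100 nM EPAC1, 250 nM RAP1B-BODIPY-GDP and 50 uM GDP, with compounds in a concentration-titration series. After 5 min at room temperature, fluorescence (480 nm ex/540 nm em) is read every 5 min for 30 min. Data are normalized to control ATA and DMSO.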

[30] = target: Rap guanine nucleotide exchange factor 3 (Homo sapiens) (UniProt O95398); assay: Confirmatory qHTS for agonist of cAMP-regulated guanine nucleotide exchange factor 3 (EPAC1) (AID 1645881);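 note: EPAC1 catalysed release of BODIPY-GDP from Rap1B seen as fluorescence loss; 100% = effect of cAMP agonist control; nearly all actives have a fitted effect of over 75% in size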
[31] = target: Rap guanine nucleotide exchange factor 4 (Homo sapiens) (UniProt Q8WZA2); assay: Confirmatory qHTS for agonist of cAMP-regulated guanine nucleotide exchange factor 4 (EPAC2) (AID 1645884);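 note: nucleotide exchange releases bodipy-GDP from Rap1 and this lowers its fluorescence; % is set by controls: 0 for no effect and ±100 for the full control effect; nearly all actives have a fitted effect of over 65% in size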
[32] = target: Rap guanine nucleotide exchange factor 4 (Homo sapiens) (UniProt Q8WZA2); assay: Confirmatory qHTS for antagonist of cAMP-regulated guanine nucleotide exchange factor 4 (EPAC2) (AID 1645885); note: % is set by controls: 0 for no effect and ±100 for the full control effect; nearly all actives have a fitted effect of over 25% in size
[33] = measured here: cell count channel max response
[34] = measured here: lipid channel max response

Sequence of Ubiquitin carboxyl-terminal hydrolase 1 (Homo sapiens) (O94782 whole entry, looked up): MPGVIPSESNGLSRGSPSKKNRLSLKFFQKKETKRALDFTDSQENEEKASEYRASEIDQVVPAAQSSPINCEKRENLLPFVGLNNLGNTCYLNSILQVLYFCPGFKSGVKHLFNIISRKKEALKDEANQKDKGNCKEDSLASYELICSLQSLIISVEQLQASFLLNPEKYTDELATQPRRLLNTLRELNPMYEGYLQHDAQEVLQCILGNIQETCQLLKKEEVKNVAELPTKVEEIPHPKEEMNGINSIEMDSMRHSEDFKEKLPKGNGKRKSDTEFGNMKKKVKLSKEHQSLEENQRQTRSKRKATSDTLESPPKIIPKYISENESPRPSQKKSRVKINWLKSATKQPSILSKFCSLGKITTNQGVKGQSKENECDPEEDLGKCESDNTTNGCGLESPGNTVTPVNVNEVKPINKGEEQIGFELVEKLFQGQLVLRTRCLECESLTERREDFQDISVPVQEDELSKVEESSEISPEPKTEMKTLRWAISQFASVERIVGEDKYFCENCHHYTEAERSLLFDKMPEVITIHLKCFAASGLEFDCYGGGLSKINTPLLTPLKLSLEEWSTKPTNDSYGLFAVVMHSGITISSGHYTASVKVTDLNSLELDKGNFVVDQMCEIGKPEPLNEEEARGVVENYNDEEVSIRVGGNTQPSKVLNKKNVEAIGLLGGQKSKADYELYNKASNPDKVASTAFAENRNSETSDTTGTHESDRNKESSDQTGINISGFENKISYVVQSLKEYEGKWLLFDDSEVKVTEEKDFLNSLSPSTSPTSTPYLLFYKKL
Sequence of Glucocorticoid receptor (Homo sapiens) (P04150 whole entry, looked up, the tested form may be a part): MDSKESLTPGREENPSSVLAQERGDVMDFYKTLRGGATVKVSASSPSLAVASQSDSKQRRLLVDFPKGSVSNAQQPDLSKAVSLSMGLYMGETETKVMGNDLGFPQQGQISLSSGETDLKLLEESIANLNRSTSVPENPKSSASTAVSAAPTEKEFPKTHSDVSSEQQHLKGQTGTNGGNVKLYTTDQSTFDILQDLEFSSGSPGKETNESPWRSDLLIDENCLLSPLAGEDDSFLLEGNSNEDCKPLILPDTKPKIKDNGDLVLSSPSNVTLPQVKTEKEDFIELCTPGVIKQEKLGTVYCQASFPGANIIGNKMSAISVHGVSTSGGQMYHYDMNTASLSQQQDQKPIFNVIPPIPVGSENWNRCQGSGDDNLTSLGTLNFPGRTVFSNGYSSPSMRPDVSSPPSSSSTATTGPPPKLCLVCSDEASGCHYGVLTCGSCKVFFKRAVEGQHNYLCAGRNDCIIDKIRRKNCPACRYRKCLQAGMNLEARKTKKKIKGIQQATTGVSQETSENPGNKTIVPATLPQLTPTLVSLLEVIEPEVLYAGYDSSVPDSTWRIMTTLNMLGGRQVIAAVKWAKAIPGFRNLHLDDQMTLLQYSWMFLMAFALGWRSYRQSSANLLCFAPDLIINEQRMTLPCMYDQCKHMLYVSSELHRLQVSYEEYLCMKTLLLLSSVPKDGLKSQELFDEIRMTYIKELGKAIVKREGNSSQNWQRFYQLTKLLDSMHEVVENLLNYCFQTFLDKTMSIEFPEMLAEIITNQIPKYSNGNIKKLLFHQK
Sequence of 3',5'-cyclic-AMP phosphodiesterase 4B (Homo sapiens) (Q07343 whole entry, looked up): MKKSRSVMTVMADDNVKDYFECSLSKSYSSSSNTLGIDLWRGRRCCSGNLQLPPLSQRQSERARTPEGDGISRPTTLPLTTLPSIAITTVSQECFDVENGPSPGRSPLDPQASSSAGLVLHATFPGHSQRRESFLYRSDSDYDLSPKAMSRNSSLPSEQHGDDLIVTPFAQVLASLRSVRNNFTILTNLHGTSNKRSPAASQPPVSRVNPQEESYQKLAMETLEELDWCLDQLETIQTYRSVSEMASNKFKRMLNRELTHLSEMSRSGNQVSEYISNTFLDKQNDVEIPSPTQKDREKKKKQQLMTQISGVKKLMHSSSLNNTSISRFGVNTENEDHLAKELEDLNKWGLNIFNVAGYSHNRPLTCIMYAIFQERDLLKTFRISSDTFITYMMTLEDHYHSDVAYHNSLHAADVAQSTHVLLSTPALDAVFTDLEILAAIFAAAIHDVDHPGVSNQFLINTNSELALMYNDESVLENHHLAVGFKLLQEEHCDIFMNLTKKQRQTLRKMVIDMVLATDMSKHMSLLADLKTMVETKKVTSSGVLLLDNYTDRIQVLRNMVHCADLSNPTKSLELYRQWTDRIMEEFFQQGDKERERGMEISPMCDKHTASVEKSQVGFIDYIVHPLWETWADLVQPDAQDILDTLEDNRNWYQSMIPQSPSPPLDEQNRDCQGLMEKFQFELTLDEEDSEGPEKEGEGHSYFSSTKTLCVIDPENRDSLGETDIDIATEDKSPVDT
Sequence of Cytochrome P450 1A2 (Homo sapiens) (P05177 whole entry, looked up): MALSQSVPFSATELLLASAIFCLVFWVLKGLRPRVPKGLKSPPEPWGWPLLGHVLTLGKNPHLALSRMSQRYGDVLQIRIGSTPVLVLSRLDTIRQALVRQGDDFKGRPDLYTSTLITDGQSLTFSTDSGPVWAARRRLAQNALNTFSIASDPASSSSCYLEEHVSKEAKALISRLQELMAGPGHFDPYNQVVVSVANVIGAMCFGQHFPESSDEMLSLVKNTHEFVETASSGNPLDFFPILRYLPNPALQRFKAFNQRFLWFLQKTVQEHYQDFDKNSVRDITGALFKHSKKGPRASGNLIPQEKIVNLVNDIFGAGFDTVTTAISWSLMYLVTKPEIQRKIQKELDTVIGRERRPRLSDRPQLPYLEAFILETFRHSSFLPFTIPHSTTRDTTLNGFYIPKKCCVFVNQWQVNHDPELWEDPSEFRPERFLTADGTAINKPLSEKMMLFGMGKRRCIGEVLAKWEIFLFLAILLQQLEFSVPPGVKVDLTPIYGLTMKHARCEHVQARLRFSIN
Sequence of DNA dC->dU-editing enzyme APOBEC-3G (Homo sapiens) (Q9HC16 whole entry, looked up): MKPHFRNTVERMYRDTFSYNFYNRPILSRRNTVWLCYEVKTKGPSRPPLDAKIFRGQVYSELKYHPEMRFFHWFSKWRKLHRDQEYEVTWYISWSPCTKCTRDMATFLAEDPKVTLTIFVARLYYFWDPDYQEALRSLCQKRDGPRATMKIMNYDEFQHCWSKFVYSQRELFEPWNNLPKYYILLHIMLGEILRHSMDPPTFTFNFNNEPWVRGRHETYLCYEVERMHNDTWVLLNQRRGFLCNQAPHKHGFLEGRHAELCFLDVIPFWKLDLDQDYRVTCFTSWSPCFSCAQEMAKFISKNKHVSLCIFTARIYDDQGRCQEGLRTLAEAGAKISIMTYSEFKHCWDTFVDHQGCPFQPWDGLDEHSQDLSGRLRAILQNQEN
Sequence of Rap guanine nucleotide exchange factor 3 (Homo sapiens) (O95398 whole entry, looked up): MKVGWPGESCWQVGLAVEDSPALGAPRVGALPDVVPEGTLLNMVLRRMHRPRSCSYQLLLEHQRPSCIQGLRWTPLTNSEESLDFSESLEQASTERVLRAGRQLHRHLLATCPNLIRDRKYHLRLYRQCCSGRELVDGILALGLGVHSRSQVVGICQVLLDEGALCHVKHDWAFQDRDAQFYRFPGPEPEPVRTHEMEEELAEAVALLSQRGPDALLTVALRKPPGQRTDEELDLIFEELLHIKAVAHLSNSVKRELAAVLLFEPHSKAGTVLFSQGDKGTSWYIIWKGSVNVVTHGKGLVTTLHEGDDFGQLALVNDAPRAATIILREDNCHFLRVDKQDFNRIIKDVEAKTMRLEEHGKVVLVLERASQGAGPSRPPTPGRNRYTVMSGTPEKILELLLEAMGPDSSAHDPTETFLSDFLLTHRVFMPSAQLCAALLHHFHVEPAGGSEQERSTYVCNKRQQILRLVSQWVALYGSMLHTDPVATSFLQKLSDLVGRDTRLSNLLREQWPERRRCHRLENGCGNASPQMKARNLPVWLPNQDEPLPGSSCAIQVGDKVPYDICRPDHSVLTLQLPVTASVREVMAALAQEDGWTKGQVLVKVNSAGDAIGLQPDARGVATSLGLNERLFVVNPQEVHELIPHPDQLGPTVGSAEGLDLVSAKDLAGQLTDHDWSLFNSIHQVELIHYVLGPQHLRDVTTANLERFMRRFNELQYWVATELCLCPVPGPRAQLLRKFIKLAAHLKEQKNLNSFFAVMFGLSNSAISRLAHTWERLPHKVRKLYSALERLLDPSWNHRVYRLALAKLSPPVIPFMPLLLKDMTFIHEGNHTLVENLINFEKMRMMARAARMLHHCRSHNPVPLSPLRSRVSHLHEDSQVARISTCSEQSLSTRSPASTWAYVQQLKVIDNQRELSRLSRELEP
Sequence of M-phase phosphoprotein 8 (Homo sapiens) (Q99549 whole entry, looked up): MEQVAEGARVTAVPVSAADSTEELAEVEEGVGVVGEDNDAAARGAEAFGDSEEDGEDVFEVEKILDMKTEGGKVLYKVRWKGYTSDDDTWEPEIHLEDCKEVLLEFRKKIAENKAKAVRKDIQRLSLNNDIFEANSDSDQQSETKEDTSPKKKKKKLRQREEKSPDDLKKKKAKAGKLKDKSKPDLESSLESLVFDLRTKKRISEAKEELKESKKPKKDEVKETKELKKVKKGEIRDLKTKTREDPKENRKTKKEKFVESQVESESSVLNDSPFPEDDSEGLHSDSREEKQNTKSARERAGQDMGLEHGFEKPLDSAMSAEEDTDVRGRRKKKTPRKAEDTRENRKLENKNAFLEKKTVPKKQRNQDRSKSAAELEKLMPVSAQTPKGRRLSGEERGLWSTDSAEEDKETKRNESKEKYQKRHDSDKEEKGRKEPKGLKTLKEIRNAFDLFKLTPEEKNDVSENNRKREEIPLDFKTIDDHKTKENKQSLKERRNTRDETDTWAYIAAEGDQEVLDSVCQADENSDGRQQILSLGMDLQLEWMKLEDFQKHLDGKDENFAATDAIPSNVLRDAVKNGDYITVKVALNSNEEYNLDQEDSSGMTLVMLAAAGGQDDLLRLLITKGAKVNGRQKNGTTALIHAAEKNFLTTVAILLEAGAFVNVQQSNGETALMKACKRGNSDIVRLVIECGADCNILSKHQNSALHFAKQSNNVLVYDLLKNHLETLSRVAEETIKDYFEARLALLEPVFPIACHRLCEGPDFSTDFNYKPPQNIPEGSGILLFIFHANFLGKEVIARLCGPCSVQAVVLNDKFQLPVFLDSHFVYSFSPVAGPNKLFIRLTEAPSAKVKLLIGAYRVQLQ

CCCCCCCCCCCCC/C=C/[C@@H](O)[C@@H](N)CO
inactive: Potency [1] | Potency [2] | Potency [3] | Potency [4] | Potency [5] | Potency [6] | Potency [7] | Potency [8] | Potency [9] | Potency [10] | outcome [11] | outcome [12] | activation [13] 0.312% | outcome [14] | outcome [15] | Potency [16] | activity change, negative = inhibition [17] -29.5% [at 3.88 µM]
active: Potency [17] 1.12 µM

CC(C)NC[C@H](O)c1ccc2ccccc2c1
-2.74% and 9.7%: max response [26, 34]
active: Potency [19] 10 µM and 12.6 µM
2.13% and 8.48%: max response [26, 33]
inactive: activity change, negative = inhibition [18] 1.15% | activity change, negative = inhibition [20] -18.4% | activity, negative = inhibition [21] -5.4% | Potency [22] > 20.6 µM and > 46 µM | Potency [23] > 20.6 µM and > 46 µM | Potency [24] | Potency [25] | activity change, negative = inhibition ([26]; at 25.7 µM (top of the series)) -2.39% | activity change, negative = inhibition ([26]; at 57.5 µM (top of the series)) -0.481% | Potency [27] | Potency [28] | Potency [16] | Potency [17]

N#C/C(=C\c1cc(Cl)cc(Cl)c1)c1cccnc1
inactive: Potency [16] | Potency [17]

CCCN1CCCC(c2cccc(S(C)(=O)=O)c2)C1 (stereo unspecified)
inactive: Potency [16] | Potency [17]

CN(C)CCCSC(=N)N
inactive: activity change, negative = inhibition [18] 2.97% | activity change, negative = inhibition [20] -13.3% | activity, negative = inhibition [21] -1.52% | Potency [22] > 20.6 µM and > 46 µM | Potency [23] > 20.6 µM and > 46 µM | Potency [24] | Potency [25] | activity change, negative = inhibition ([26]; at 25.7 µM (top of the series)) -2.91% | activity change, negative = inhibition ([26]; at 57.5 µM (top of the series)) 3.5% | Potency [27] | Potency [28] | Potency [16] | Potency [17] | Potency [29] | outcome [30] | outcome [31] | Potency [32]
-5.95% and 13.8%: max response [26, 34]
-7.27% and -5.75%: max response [26, 33]

H-EQKQLQ-OH
inactive: activity change, negative = inhibition [16] 7.08% [at 6.83 µM] | activity change, negative = inhibition [17] -18.8% [at 3.88 µM]

OC[C@H]1O[C@@H](n2cnc3c(N[C@H]4C[C@H]5CC[C@@H]4C5)ncnc32)[C@H](O)[C@@H]1O
inactive: Potency [16] | Potency [17]

— PubChem BioAssay (NCATS)
